Data on nine molecules can be found in PubChem BioAssay (NCI).

What all share (assay): NCI-60 one-dose screen, 48 h (100 = growth as untreated, 0 = no growth, -100 = all killed)
One assay concerns RPMI-8226 leukemia. The conditions noted are these: 10 µM unless noted.
Another assay has as its system OVCAR-8 ovarian. The following applies: 10 µM unless noted.
Another assay relates to OVCAR-5 ovarian. The conditions noted are these: 10 µM unless noted.
The test system of another assay is OVCAR-4 ovarian. The conditions noted are these: 10 µM unless noted.
Another assay has as its system SK-OV-3 ovarian. The conditions noted are these: 10 µM unless noted.
For another assay, the system named is IGROV1 ovarian. The following applies: 10 µM unless noted.
The next assay concerns OVCAR-3 ovarian. The conditions noted are these: 10 µM unless noted.
Another assay concerns HS 578T breast. The conditions noted are these: 10 µM.
For another assay, the system named is NCI/ADR-RES ovarian. The conditions noted are these: 10 µM unless noted.
The test system of a further assay is T-47D breast. The conditions noted are these: 10 µM unless noted.
The test system of the next assay is BT-549 breast. The following applies: 10 µM unless noted.
The subject of a further assay is MDA-MB-435 melanoma. The conditions noted are these: 10 µM unless noted.
Another assay has as its system SW-620 colon. The following applies: 10 µM unless noted.
In the next assay the test system is MCF7 breast. The following applies: 10 µM unless noted.
For the next assay, the system named is HCT-116 colon. The conditions noted are these: 10 µM unless noted.
The subject of another assay is HCC-2998 colon. The following applies: 10 µM unless noted.
The subject of a further assay is KM12 colon. The following applies: 10 µM unless noted.
The next assay has as its system SR leukemia. The following applies: 10 µM unless noted.

The panel holds about 83,000 compounds, 20% with a hit somewhere; the sample as a whole holds those more often.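 Treatment: one concentration, 48 hours, 96-well format. Scoring: percent growth, with anything below 10 considered active.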 Values without a mark were called inactive. Activity calls are given as the source filed them.

In the case of `O=C(/C=C/c1ccccc1)C(Br)C(Br)c1ccccc1` (centres undefined), the growth in the assay on RPMI-8226 leukemia is -42.2% (active); with OVCAR-8 ovarian it was -20.7% (active); with OVCAR-5 ovarian, 38.3%; in the assay with OVCAR-4 ovarian, 13%; in the assay with SK-OV-3 ovarian, 86.1%; in the assay with IGROV1 ovarian, -45.5% (active). For the same molecule, the growth in the assay with OVCAR-3 ovarian was -31.1% (active); in the assay on HS 578T breast it was 100%; in the assay on NCI/ADR-RES ovarian, 39.7%; in the assay on T-47D breast it was -36.6% (active); with BT-549 breast it was -60.8% (active); in the assay on MDA-MB-435 melanoma, -68.7% (active). For the same molecule, the growth in the assay with SW-620 colon is -53.1% (active); in the assay on MCF7 breast it was -48.3% (active); in the assay with HCT-116 colon, -94.2% (active); with HCC-2998 colon it was 51.8%; in the assay with KM12 colon, 8.19% (active).
Consider `O=C1C=CC(=O)N1CO`, for which the growth in the assay with RPMI-8226 leukemia was 112%; with OVCAR-8 ovarian it was 110%; in the assay on OVCAR-5 ovarian, 101%; in the assay with OVCAR-4 ovarian, 130%; in the assay on SK-OV-3 ovarian, 116%; in the assay on IGROV1 ovarian, 109%. Moreover, the growth in the assay on OVCAR-3 ovarian is 113%; in the assay with HS 578T breast, 108%; in the assay on NCI/ADR-RES ovarian it was 129%; in the assay on T-47D breast, 132%; with BT-549 breast it was 116%; in the assay with MDA-MB-435 melanoma it was 127%. Moreover, the growth was 115% in the assay with SW-620 colon, 104% in the assay with MCF7 breast, 104% with HCT-116 colon and 107% in the assay on HCC-2998 colon.
`CN(CCO)c1ccc(N2Cc3ccccc3OC3=C2C(=O)c2c(O)ccc(O)c2C3=O)cn1`: the growth was -16.2% (active) in the assay on RPMI-8226 leukemia; 1.86% (active) in the assay with OVCAR-8 ovarian; -59.8% (active) in the assay with OVCAR-5 ovarian; -97.5% (active) in the assay with OVCAR-4 ovarian; -3.73% (active) with SK-OV-3 ovarian; -72.7% (active) in the assay with IGROV1 ovarian. For the same molecule, the growth in the assay with OVCAR-3 ovarian was -99.7% (active); with HS 578T breast, 28.4%; in the assay on NCI/ADR-RES ovarian, -2.37% (active); in the assay with T-47D breast, -42.7% (active); in the assay on BT-549 breast, -73.2% (active); in the assay with MDA-MB-435 melanoma, -84% (active). Also, the growth was -51.7% (active) in the assay with SW-620 colon; -34.9% (active) in the assay on MCF7 breast; -85.6% (active) in the assay on HCT-116 colon; -84.2% (active) in the assay on HCC-2998 colon; -78% (active) with KM12 colon.
Turning to `O=C(/C=C/c1cn(-c2ccccc2)nc1-c1cccc(Nc2ccnc3cc(Cl)ccc23)c1)c1ccc2c(c1)OCO2`, the growth with SR leukemia is 8.67% (active); in the assay with OVCAR-8 ovarian it was 91.9%; in the assay with OVCAR-5 ovarian, 106%; in the assay on OVCAR-4 ovarian it was 143%; in the assay on SK-OV-3 ovarian, 113%; with IGROV1 ovarian it was 96.8%. For the same molecule, the growth with OVCAR-3 ovarian is 117%; in the assay with HS 578T breast, 105%; with T-47D breast, 93.3%; with BT-549 breast, 100%; with MDA-MB-435 melanoma, 69.6%; in the assay on SW-620 colon, 95.9%. Further, the growth was 81.1% in the assay on MCF7 breast, 83.8% in the assay on HCT-116 colon, 102% in the assay on HCC-2998 colon and 94.1% with KM12 colon.
On to `c1ccc(C(CC2=NCCCN2)c2ccccc2)cc1`, for which the growth was 103% in the assay with SR leukemia; 101% in the assay with OVCAR-8 ovarian; 95.9% in the assay on OVCAR-5 ovarian; 95.5% in the assay on SK-OV-3 ovarian; 108% in the assay with IGROV1 ovarian; 117% in the assay with OVCAR-3 ovarian. Moreover, the growth with HS 578T breast was 95.7%; with NCI/ADR-RES ovarian, 101%; in the assay with T-47D breast, 101%; in the assay with BT-549 breast it was 95.1%; in the assay on MDA-MB-435 melanoma, 94%; in the assay on SW-620 colon, 100%. Moreover, the growth with MCF7 breast was 94.1%; in the assay with HCT-116 colon it was 97.3%; with HCC-2998 colon it was 102%; with KM12 colon it was 99.7%.
As to `COc1ccc(C(=O)c2cc(C)c(OC)c(C)c2)cc1OC(=O)CCl`, the growth was 11.2% with RPMI-8226 leukemia; 6.89% (active) in the assay with OVCAR-8 ovarian; 39.6% in the assay on OVCAR-5 ovarian; 47.4% in the assay with OVCAR-4 ovarian; 20.6% in the assay on SK-OV-3 ovarian; 25.7% with IGROV1 ovarian. Moreover, the growth in the assay on OVCAR-3 ovarian is -15.5% (active); in the assay on HS 578T breast, 44.4%; with NCI/ADR-RES ovarian, 7.11% (active); with T-47D breast, 62.7%; with BT-549 breast, 15.2%; with MDA-MB-435 melanoma, -23.5% (active). The growth is 26.5% in the assay on SW-620 colon; 19.2% with MCF7 breast; 6.62% (active) with HCT-116 colon; 27% in the assay on HCC-2998 colon; 12.2% in the assay on KM12 colon.
Take `COC1CC(N)C2OC(c3ccccc3)OCC2O1` (centres undefined): the growth was 98% in the assay on SR leukemia; 98.4% in the assay with OVCAR-8 ovarian; 94.4% with OVCAR-5 ovarian; 97.5% in the assay on OVCAR-4 ovarian; 115% with SK-OV-3 ovarian; 110% in the assay on IGROV1 ovarian. In addition, the growth with OVCAR-3 ovarian is 111%; in the assay with HS 578T breast, 96.6%; in the assay on T-47D breast it was 107%; in the assay with BT-549 breast, 106%; with MDA-MB-435 melanoma it was 102%; in the assay with SW-620 colon it was 99.6%. Besides, the growth in the assay with MCF7 breast was 92.7%; in the assay with HCT-116 colon it was 102%; with HCC-2998 colon it was 102%; in the assay with KM12 colon it was 103%.
`CCOc1cccc(/C=N/NC(=O)Cc2ccc(Nc3ccnc(C(F)(F)F)c3)cc2)c1O`: the growth in the assay with RPMI-8226 leukemia was 4.35% (active); with OVCAR-8 ovarian, 16.7%; in the assay on OVCAR-5 ovarian it was 19.6%; in the assay on OVCAR-4 ovarian, 22%; in the assay with SK-OV-3 ovarian it was 20%; with IGROV1 ovarian, 11.3%. The growth in the assay with OVCAR-3 ovarian is 39.7%; in the assay with HS 578T breast, 76.4%; in the assay on NCI/ADR-RES ovarian it was 48%; in the assay with T-47D breast, 15.7%; with BT-549 breast it was 40.7%; with MDA-MB-435 melanoma, 40.3%. Further, the growth in the assay with SW-620 colon is 21.5%; in the assay on MCF7 breast it was 5.26% (active); in the assay with HCT-116 colon, 20.9%; with HCC-2998 colon it was 37.4%; with KM12 colon, 30.1%.
For `CCN(CC)c1ccc(C(=N)c2ccc(N(C)C)cc2)cc1`, the growth in the assay on RPMI-8226 leukemia was 6.17% (active); in the assay with OVCAR-8 ovarian, 11.9%; with OVCAR-5 ovarian, 16.8%; with OVCAR-4 ovarian it was 21.4%; with SK-OV-3 ovarian, 14.4%; in the assay with IGROV1 ovarian, 4.79% (active). Further, the growth was -12.6% (active) in the assay with OVCAR-3 ovarian; -31% (active) in the assay on HS 578T breast; -31.1% (active) in the assay with NCI/ADR-RES ovarian; -13.6% (active) with T-47D breast; 28.9% in the assay with BT-549 breast; 2% (active) in the assay with MDA-MB-435 melanoma. The growth in the assay on SW-620 colon was -18.6% (active); in the assay on MCF7 breast it was 2.36% (active); in the assay with HCT-116 colon, 1.67% (active); in the assay with HCC-2998 colon, 15.4%; in the assay on KM12 colon, -8.02% (active).
